# Screening results deposited in PubChem BioAssay by National Center for Advancing Translational Sciences (NCATS).
# TDP1 cell CPT – growth inhibition of DT40 Tdp1-/-;hTDP1 cells with camptothecin (screen for TDP1 inhibitors) | chicken DT40 Tdp1-/-;hTDP1 cells + 20 nM CPT, ATP luminescence, 48 h | 12% of 420,000 active | Potency, µM (series often up to 46.2 µM), without a hit: at the highest dose activity change, negative = growth inhibition, most hits filed as inhibitors; further: potency means the concentration at half of the fitted maximal effect; nearly all actives have a fitted effect of over 55% in size
#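 Cell growth measured by CellTiter-Glo luminescence after a minimum 48 h, 37 C compound exposure with 20 nM CPT in Tdp1-knockout DT40 cells stably expressing hTDP1, seeded 400/well; qHTS titration format.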
# HT1080 IDH1KD tx – toxicity to HT-1080 IDH1 knockdown cells (counter line) | Potency, µM (doses to about 46.1 µM), for inactives: at the highest dose activity, negative = toxicity, most hits filed as cytotoxic | 2% of 360,000 active | HT-1080 IDH1 knockdown viability, ATP luminescence, 48 h;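 further: potency means the concentration at half of the fitted maximal effect; 0% = DMSO wells and -100% = cell-free medium wells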
#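 Using the IDH1-knockdown HT-1080 line run in the same batch and compound series as the NT line, viability after 48 h at 37 °C was determined by CellTiter-Glo luminescence and expressed as % activity.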
# IL-1B inflam inh – blocks inflammasome-driven IL-1 beta release. activity change, % at 57.5 µM. 4.7% of 360,000 active. THP-1 LPS/ATP IL-1B secretion, AlphaLISA, 16 h; hits give low values. AID 743279; in the data active means activity change below about -50%; inconclusive means mostly about -30% to -49%
#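 Secreted IL-1B measured by AlphaLISA bead assay after 16 h compound exposure of THP-1 cells; compounds (final up to 57.5 uM) added 1 h before LPS (250 ng/mL) and ATP (1.25 mM) stimulation; lower signal means less secretion.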
# DT40 TDP1 no CPT – qHTS for Inhibitors of human tyrosyl-DNA phosphodiesterase 1 (TDP1): qHTS in cells in absence of CPT; DT40 Tdp1-/- hTDP1 cells, no CPT, ATP luminescence, 48 h; Potency, µM (top dose mostly 46.2 µM), inactives show at the highest dose activity change, negative = growth inhibition, hits mostly inhibitors; 15% of 420,000 active; further: potency means the concentration at half of the fitted maximal effect; nearly all actives have a fitted effect of over 55% in size
#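 Growth of hTDP1-complemented DT40 Tdp1-knockout cells is measured by ATP luminescence after at least 48 hr compound exposure at 37 °C, with DMSO substituting for the 20 nM CPT used in the parallel screen.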
# HT1080-NT tox – kills 2HG-producing HT-1080-NT fibrosarcoma cells; HT-1080-NT fibrosarcoma viability, CellTiter-Glo ATP luminescence, 48 h; Potency, µM (series often up to 46.1 µM), inactives show at the highest dose activity, negative = less viability, hits mostly cytotoxic; 1.6% of 360,000 active; AID 686970;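 further: NT is the 2HG producing partner of a matched IDH1 knockdown line; potency means the concentration at half of the fitted maximal effect; 0% = DMSO-treated cells and -100% = media-only wells without cells; nearly all actives have a fitted effect of over 55% in size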
#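 Read-out is CellTiter-Glo luminescence after 10 minutes at room temperature, following 48 hours' compound treatment of HT-1080-NT cells (750 cells/well, RPMI, 5% FBS, 37 degrees C).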
# * marks the source's active call; other numbers are inactive results; ? = inconclusive; nt = no result given; [ ] = dose if it differs, or a comment. Shown are actives, neighbours in structure and some others; about 19% of the full set was active somewhere. Unless noted, the call rests on the fitted dose curve; in most records, active means well fitted curve in the direction sought with a large enough effect; inconclusive means small, poorly fitted or top-dose-only effect, or another doubt; inactive means no such curve, though single readings can be large; an effect the other way counts as inactive or inconclusive. Unless noted, on the % scale 0 is the no-effect control and ±100 the full control effect.
SMILES,TDP1 cell CPT,HT1080 IDH1KD tx,IL-1B inflam inh,DT40 TDP1 no CPT,HT1080-NT tox
O=CNc1cc(-c2ccsc2)cn2c(-c3ccccc3)cnc12,16µM*,?,24,21µM*,?
O=C(Cc1ccc(NC(=O)C2CCN(C(=O)C3CCC3)CC2)cc1)Nc1ccc(C(=O)N2CCOCC2)cc1,8%,6%,?,-5%,8%
CCOC(=O)c1noc2nc(C)n(CC(=O)NC(C)CC)c(=O)c12 (stereo not given),-9%,nt,nt,?,nt
Cc1nc(N2CCOCC2)c2c(C)c(C(=O)Nc3ccccc3Cl)sc2n1,-13%,-2%,-4,?,-16%
Cc1ccc([C@@H]2C[C@H]3[C@@H](CN2S(=O)(=O)c2ccc(Cl)cc2)C(=O)C[C@@H](c2ccccc2F)N3S(=O)(=O)c2ccc(C)cc2)cc1,?,7%,-5,?,1%
CCOC(=O)N1CCN(c2ccnc3cc(Cl)ccc23)CC1,?,-16%,-15,15µM*,-6%
Cc1ccc(OCCC(=O)OCC(=O)NC2CCS(=O)(=O)C2)cc1 (stereo not given),-19%,13%,26,-1%,11%
CC(C)NC(=O)C1CCN(C(=O)c2cc3sccc3n2Cc2ccc(Cl)cc2)CC1,1.6µM*,nt,nt,1.5µM*,nt
COCc1cc(C)nc2sc3c(c12)NC(c1ccccc1C(=O)O)N(c1cccc(C(F)(F)F)c1)C3=O (stereo not given),29µM*,nt,nt,?,nt
CC1CC(C)CN(C(=O)/C=C/c2ccc(S(=O)(=O)N3CCOCC3)cc2)C1 (stereo not given),?,-1%,-10,?,19%
CCC(C)NC(=O)Cn1c(=O)n(-c2ccc(OC)c(OC)c2)c(=O)c2ccccc21 (stereo not given),3%,nt,nt,17%,nt
CCN(C(=O)c1cc2c(=O)[nH]c3ccc(C)cc3c2s1)c1ccccc1F,13µM*,-3%,13,?,1%
COc1ccc(OC)c(-c2nnc3n(Cc4ccc(C)cc4)c(=O)c4ccccc4n23)c1,10µM*,nt,nt,18µM*,nt
CCOc1ccc(C(=O)c2cn(CC(=O)Nc3ccc(Cl)cc3)c3cc4c(cc3c2=O)OCCO4)cc1,?,nt,nt,6.5µM*,nt
CCOC(=O)C1(Cc2ccccc2Cl)CCN(C(=O)CCn2ccnc2C)CC1,-18%,10%,6,-18%,14%
Cc1cc(C)c(NC(=O)CC(=O)c2ccccc2)c(Cl)c1,-12%,20%,-10,-5%,2%
CCCc1cc(=O)[nH]c(Nc2ccc3c(c2)OCCO3)n1,-4%,3%,23,-26%,1%
Cc1ccc(C2=NN(CC(=O)NC(C)c3ccccc3)C(=O)CC2)cc1 (stereo not given),-8%,nt,nt,-4%,nt
N/C(=N\N=Cc1ccc2c(c1)OCO2)NN=Cc1ccc2c(c1)OCO2,3.3µM*,?,-99*,2.3µM*,-12%
COc1ccc(NC(=O)COC(=O)C23CC4CC(CC(NC(C)=O)(C4)C2)C3)cc1S(=O)(=O)N1CCOCC1,26µM*,2%,7,16µM*,-1%
COc1cc2nc(Nc3cccc(F)c3)nc(N)c2cc1OC,12µM*,?,nt,5.8µM*,?
O=C(CSc1nnc(-c2ccc(Cl)s2)o1)N1CCCc2ccccc21,?,23%,-8,16µM*,19%
COc1ccc(S(=O)(=O)N2CCCCC2)cc1NC(=O)CCC(=O)N1CCC(c2ccccc2)=N1,7%,2%,-23,2%,16%
CCOc1cc2[nH]c(=O)n(CCCC(=O)N3CCN(c4ccc(OC)cc4)CC3)c(=O)c2cc1OCC,?,nt,nt,21µM*,nt
COc1ccc(/C=C/C(=O)NC(=S)NNC(=O)c2cc(OC)c(OC)c(OC)c2)cc1OC,?,-18%,0,15µM*,-17%
SMILES,TDP1 cell CPT,HT1080 IDH1KD tx,IL-1B inflam inh,DT40 TDP1 no CPT,HT1080-NT tox
Oc1c(Br)cc(Br)cc1/C=N/Nc1ccc(Cl)nn1,?,-25%,-15,2.9µM*,-7%
COc1ccc(S(=O)(=O)N2CCOCC2)cc1NC(=O)COC(=O)c1[nH]c(C)c(C(C)=O)c1C,-14%,-15%,31,-16%,-2%
O=C(CNC(=O)c1cccc(Br)c1)N/N=C/c1cccs1,1%,12%,1,14%,9%
CCCN(Cc1nnc(-c2ccccc2Cl)o1)C(=O)c1cc2ccccc2o1,?,-12%,-9,?,-22%
CC(NC(=O)c1cc2cc(F)ccc2[nH]1)c1ccccc1 (stereo not given),18µM*,-4%,41,?,-7%
COc1ccccc1N1CCN(C(=O)c2ccc(Nc3nc4ccccc4n4nnnc34)cc2)CC1,9.2µM*,nt,nt,?,nt
C[C@@H]1C[C@H]2[C@@H]3CCC4=CC(=O)C=C[C@]4(C)[C@@]3(F)C(O)C[C@]2(C)[C@@]1(O)C(=O)CO (stereo not given in full),5%,nt,nt,-26%,nt
COc1nnc(-c2ccc(C)c(S(=O)(=O)NCC3CCCO3)c2)c2ccccc12 (stereo not given),?,-11%,-5,?,-14%
Cc1ccc(NC(=O)CCS(=O)(=O)c2ccc(Br)s2)cc1,-21%,-10%,22,?,-7%
CCC(C)NC(=O)c1cn(-c2cccc(OC)c2)c(=O)c2ccccc12 (stereo not given),24%,13%,-18,8%,4%
Cc1ccc(-c2cc(C(=O)N3CCCc4ccccc43)no2)cc1,-4%,18%,-6,3%,9%
Cc1cc(C)nc(NC(=O)c2c(-c3ccccc3Cl)noc2C)c1,?,7%,0,21µM*,3%
COC(=O)c1ccccc1NC(=S)N(Cc1ccc2c(c1)OCO2)Cc1cc2ccc(OC)cc2[nH]c1=O,-1%,-6%,5,?,0%
CCOc1ccc(C(=O)c2oc3ccccc3c2NC(=O)Cc2coc3cc(C)cc(C)c23)cc1,-3%,nt,nt,-3%,nt
c1ccc2sc(Sc3ncnc4sccc34)nc2c1,5.8µM*,?,-79*,2.9µM*,-24%
Nc1nc(-c2ccccn2)nc(N)c1Cc1ccccc1F,5.8µM*,-10%,15,4.6µM*,-25%
Nc1c(C(=O)NCc2ccc(Cl)cc2)sc2nc3c(c(C(F)(F)F)c12)CCC3,-21%,10%,?,?,14%
O=C(CCC1CCCCC1)Nc1cccnc1,-8%,2%,13,-23%,5%
Cc1ccc(S(=O)(=O)Nc2ccc3cc([N+](=O)[O-])ccc3c2[N+](=O)[O-])cc1,?,?,-6,23µM*,2.6µM*
